Assay [1] concerns the target Lysosomal acid glucosylceramidase (Homo sapiens) (UniProt P04062). Description: Glucocerebrosidase-p2 (AID 348; in the data active means potency below about 10 µM; further: potency means the concentration at half of the fitted maximal effect). Conditions: purified GBA, blue fluorogenic substrate, 40 min. The method in brief: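 Compounds titrated from 0.6 nM upwards against 0.2 nM enzyme in pH 5.9 citric acid/KH2PO4, taurocholate, tween-20; blue fluorogenic substrate 80 uM, 40 min room temperature, stopped and read Ex 365/Em 440 for AC50.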

Assay [2] is described as follows: AP1 Signaling Pathway (AID 357).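 Further: ME-180 reporter cells stimulated with EGF at its EC50 level; on the % scale 0 is the no-effect control and ±100 the full control effect.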 The following applies: ME-180 AP-1-bla reporter, EGF-induced, beta-lactamase ratio, 5 h; at 7.69 µM (top of the series) unless noted. The method in brief:
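Cells are seeded overnight, exposed to compound titrations and an EC50 level of EGF for 5 hours at 37 °C, then loaded with CCF4 dye for 2.5 hours. Beta-lactamase activity under the AP-1 element is read as a blue/green ratio.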

Assay [3] deals with Cytochrome P450 1A2 (Homo sapiens) (UniProt P05177). The assay can be described thus: p450-cyp1a2 (AID 410; calls by dose curve; further: potency means the concentration at half of the fitted maximal effect;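 on activity change, negative = inhibition: -100% = full effect of reference inhibitor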). The following applies: recombinant CYP1A2, luciferin-ME demethylation, luminescence; series mostly up to 57 µM. Summed up: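 Human CYP1A2 (20nM) demethylated Luciferin-ME at its Km (100uM) in 100mM KPO4. After 10 min compound preincubation, NADPH regeneration ran the reaction 60 min at room temperature. Luciferin was read by luminescence, normalized to 57 uM furafylline.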
Chain of Cytochrome P450 1A2 (Homo sapiens) (P05177 whole entry, looked up): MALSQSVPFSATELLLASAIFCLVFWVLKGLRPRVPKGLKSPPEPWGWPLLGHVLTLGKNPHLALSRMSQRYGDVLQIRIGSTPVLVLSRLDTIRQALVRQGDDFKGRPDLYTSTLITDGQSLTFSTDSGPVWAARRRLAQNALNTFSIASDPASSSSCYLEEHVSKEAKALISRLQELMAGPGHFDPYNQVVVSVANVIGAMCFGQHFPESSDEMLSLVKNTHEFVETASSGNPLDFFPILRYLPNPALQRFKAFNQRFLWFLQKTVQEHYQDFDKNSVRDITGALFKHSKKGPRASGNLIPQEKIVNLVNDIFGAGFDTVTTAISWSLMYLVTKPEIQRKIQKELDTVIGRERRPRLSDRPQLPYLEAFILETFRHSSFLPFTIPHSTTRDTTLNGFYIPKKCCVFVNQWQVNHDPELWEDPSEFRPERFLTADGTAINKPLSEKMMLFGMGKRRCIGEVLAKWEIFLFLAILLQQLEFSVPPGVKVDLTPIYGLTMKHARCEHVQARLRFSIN

Assay [4] in a line: NFAT Signaling Pathway (AID 444).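 Further: carbachol stimulus at about its EC50 of 1 µM final; on the % scale 0 is the no-effect control and ±100 the full control effect.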 Conditions: Jurkat NFAT-bla M1, carbachol, beta-lactamase ratio, 5 h; at 7.69 µM (top of the series) unless noted. Summed up:
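Jurkat cells with NFAT-driven β-lactamase reporter and co-expressed M1 receptor, stimulated with carbachol (final 1 uM, ~EC50), compound titration, 5 h at 37 °C. CCF4 loaded 1 h at RT; 460/530 nm ratio gave %activity and AC50.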

A short description of assay [5]: Stat Signaling Pathway (AID 446).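 Further: ME-180 cervical cancer cells given 40 pM IL-6 alongside compound; SIE-controlled beta-lactamase reporter measured as 460/530 nm FRET emission ratio; on the % scale 0 is the no-effect control and ±100 the full control effect.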 Conditions: ME-180 SIE beta-lactamase reporter, IL-6 stimulated, 5 h; at 7.69 µM (top of the series) unless noted. The method in brief:
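Screening format detects activators and inhibitors alike: ME-180 SIE-bla cells stimulated at 40 pM IL-6 for 5 hrs with compound, then dual-emission beta-lactamase read at 405 nm excitation.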

The target in assay [6] is Glucocorticoid receptor (Homo sapiens) (UniProt P04150). The assay can be described thus: GR-GFP Redistribution (AID 450;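 active means compounds whose dose series gives a full or clear partial fitted curve of increased nuclear translocation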; further: potency means the concentration at half of the fitted maximal effect). Conditions: U2OS GR-GFP nuclear translocation, laser cytometry, 2 h.
Chain of Glucocorticoid receptor (Homo sapiens) (P04150 whole entry, looked up, the tested form may be a part): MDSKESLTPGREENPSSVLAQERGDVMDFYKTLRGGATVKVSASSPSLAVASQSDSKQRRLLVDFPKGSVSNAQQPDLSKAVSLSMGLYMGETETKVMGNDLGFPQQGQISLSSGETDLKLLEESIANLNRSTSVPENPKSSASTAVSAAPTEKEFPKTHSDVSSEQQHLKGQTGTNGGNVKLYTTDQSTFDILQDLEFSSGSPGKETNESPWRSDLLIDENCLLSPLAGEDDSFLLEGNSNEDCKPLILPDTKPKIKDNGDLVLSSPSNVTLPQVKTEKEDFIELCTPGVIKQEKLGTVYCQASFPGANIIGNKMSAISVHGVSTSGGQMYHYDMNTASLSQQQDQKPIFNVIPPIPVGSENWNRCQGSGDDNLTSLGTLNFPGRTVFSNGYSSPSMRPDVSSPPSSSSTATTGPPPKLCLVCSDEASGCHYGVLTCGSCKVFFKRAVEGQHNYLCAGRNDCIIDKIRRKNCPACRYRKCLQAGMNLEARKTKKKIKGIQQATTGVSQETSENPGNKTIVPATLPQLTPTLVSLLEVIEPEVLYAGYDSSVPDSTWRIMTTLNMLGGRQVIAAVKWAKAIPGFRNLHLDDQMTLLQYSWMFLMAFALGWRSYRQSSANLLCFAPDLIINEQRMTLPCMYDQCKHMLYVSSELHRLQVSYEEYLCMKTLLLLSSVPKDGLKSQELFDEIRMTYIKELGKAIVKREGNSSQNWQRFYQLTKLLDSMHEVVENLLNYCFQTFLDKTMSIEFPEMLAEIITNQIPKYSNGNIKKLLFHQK
Assay [7] has the same target. Description: GR-EFC Redistribution (AID 451; calls by dose curve; further: potency means the concentration at half of the fitted maximal effect). Conditions: CHO-K1 GR-EFC translocation, beta-gal luminescence, 2 h. The method in brief: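 CHO-K1 cells expressing nuclear EA and GR-ED fragments of b-gal; compounds titrated up to 46 uM final, 2 h at 37 C. GR nuclear translocation read as complemented b-gal luminescence after 1 h RT detection.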
In assay [8] the target is Mitogen-activated protein kinase 10 (Mus musculus) (UniProt Q61831). Description: JNK3 AlphaScreen Assay (AID 530).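 Further: kinase came from lysate of stimulated human HepG2 cells; signal reports phosphorylation of biotinylated GST-cJun 1-79 at Ser73 with 10 µM ATP; on the % scale 0 is the no-effect control and ±100 the full control effect.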 The following applies: JNK3 lysate, c-Jun phosphorylation; series mostly up to 57.1 µM. Summed up:
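qHTS format: compounds tested as titrations against IL-1beta/TNF-alpha-activated HepG2 lysate JNK3 with biotin-GST-cJun substrate and 10 uM ATP at room temperature. Loss of anti-phospho-cJun AlphaScreen signal indicates inhibition.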

Assay [9] has as its target Cytochrome P450 3A4 (Homo sapiens) (UniProt P08684). Description: qHTS Assay for Activators of Cytochrome P450 3A4 (AID 885; active means well fitted curve in the direction sought with a large enough effect; an effect the other way counts as inactive or inconclusive; further: nearly all actives have a fitted effect of over 65% in size). Conditions: recombinant CYP3A4, Luciferin-PPXE luminescence, 60 min; series mostly up to 57.1 µM. Summed up:
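Steps: enzyme/substrate mix dispensed; compound added, 10 min RT; NADPH regeneration solution added, 60 min RT; luciferin detection buffer stops reaction; 20 min later luminescence measured.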

Assay [10] deals with Cytochrome P450 2D6 (Homo sapiens) (UniProt P10635). Description: qHTS Assay for Inhibitors and Substrates of Cytochrome P450 2D6 (AID 891; active means well fitted curve in the direction sought with a large enough effect; an effect the other way counts as inactive or inconclusive; further: potency means the concentration at half of the fitted maximal effect; nearly all actives have a fitted effect of over 60% in size). The following applies: recombinant CYP2D6, luciferin-ME EGE luminescence; series mostly up to 57.1 µM. Summed up: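 Human CYP2D6 (5 nM) with 30 uM Luciferin-ME EGE (at Km) in 100 mM KPO4, compound preincubated 10 min, then NADPH regeneration system for 60 min at room temperature. Luciferin read by luminescence; normalized to 1.43 uM quinidine.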
Chain of Cytochrome P450 2D6 (Homo sapiens) (P10635 whole entry, looked up): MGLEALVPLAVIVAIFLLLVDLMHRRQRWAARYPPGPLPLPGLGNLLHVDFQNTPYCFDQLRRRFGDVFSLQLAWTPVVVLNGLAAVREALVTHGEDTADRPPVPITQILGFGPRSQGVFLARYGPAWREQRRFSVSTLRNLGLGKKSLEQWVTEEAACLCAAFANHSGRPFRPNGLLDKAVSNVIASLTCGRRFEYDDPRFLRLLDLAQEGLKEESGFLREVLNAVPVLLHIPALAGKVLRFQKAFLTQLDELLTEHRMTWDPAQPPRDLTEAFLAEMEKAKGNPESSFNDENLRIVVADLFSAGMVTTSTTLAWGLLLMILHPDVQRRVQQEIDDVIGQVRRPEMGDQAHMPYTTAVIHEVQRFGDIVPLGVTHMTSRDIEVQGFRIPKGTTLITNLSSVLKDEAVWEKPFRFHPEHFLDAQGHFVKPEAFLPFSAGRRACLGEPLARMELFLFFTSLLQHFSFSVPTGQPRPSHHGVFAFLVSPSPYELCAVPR

Assay [11] can be described thus: Confirmation and Secondary Assay for Modulators of Hemoglobin Beta Chain Splicing at IVS2 654 locus (AID 910; active means well fitted curve in the direction sought with a large enough effect; an effect the other way counts as inactive or inconclusive;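 further: HeLa cells stably carrying EGFP split by mutant beta-globin IVS2-654 intron; % of control where 0% means no effect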). Conditions: HeLa EGFP-654 splicing reporter, GFP fluorescence, 48 h; series mostly up to 38.3 µM. The method in brief: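 HeLa cells stably expressing EGFP interrupted by β-globin IVS2-654 intron, seeded overnight in Opti-MEM/2% FCS, then treated 2 days at 37 °C. Restored splicing read as total peak GFP intensity per well by laser scanning cytometry (488 nm excitation, 500–520 nm emission); 500 nM antisense PNA as control.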

A short description of assay [12]: Confirmation and Secondary Assay for Modulators of Hemoglobin Beta Chain Splicing at IVS2 705 locus (AID 930; active means well fitted curve in the direction sought with a large enough effect; an effect the other way counts as inactive or inconclusive;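 further: HeLa cells stably expressing the EGFP-705 splicing reporter; GFP fluorescence per well restored by corrected splicing of the IVS2-705 intron in EGFP; % of control where 0% means no effect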). Conditions: HeLa EGFP-705 splicing reporter, GFP fluorescence, 48 h; series mostly up to 38.3 µM. Summed up:
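First, HeLa EGFP-705 cells are seeded at 500/well in Optimem with 2% FCS and left overnight. Next, compound or DMSO is added for 2 days. Finally wells are laser-scanned and total peak GFP intensity scored.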

Assay [13] is described as follows: qHTS Assay for Lipid Storage Modulators (AID 1519; calls by dose curve). The following applies: Drosophila S3 cells, BODIPY lipid droplet/cell ratio, laser cytometry, cells loaded with oleic acid; for activity change, negative = inhibition: at 57.5 µM (top of the series). The method in brief:
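Cells seeded at 5,000 per well were treated with compounds over a concentration series and loaded with oleic acid (400 uM, as added). Lipid droplet fluorescence (488 nm excitation, 500-530 nm channel) was read by laser-scanning cytometry and normalized to 20 uM Triacsin C.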

Assay [14] has as its target Ubiquitin carboxyl-terminal hydrolase 1 (Homo sapiens) (UniProt O94782). Description: Inhibitors of USP1/UAF1: Pilot qHTS (AID 504865; active means well fitted curve in the direction sought with a large enough effect; an effect the other way counts as inactive or inconclusive;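 further: rhodamine fluorescence freed from ubiquitin-rhodamine substrate followed over time; top concentration of the series differs between compounds; on the % scale 0 is the no-effect control and ±100 the full control effect; nearly all actives have a fitted effect of over 35% in size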). Conditions: purified USP1/UAF1, Ub-rhodamine cleavage fluorescence; series mostly up to 54.9 µM. The method in brief:
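In 50mM HEPES pH 7.8 containing 0.5mM EDTA, 1mM TCEP, 0.1 mg/ml BSA and 0.01% Tween-20, 1nM USP1/UAF1 is exposed to compound for 15 min, then Ub-Rho (150nM final) is added and fluorescence is read over time.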

Assay [15] deals with 3',5'-cyclic-AMP phosphodiesterase 4B (Homo sapiens) (UniProt Q07343). Description: qHTS Assay for Inhibitors of PDE-IV (AID 607; active means well fitted activation curve with a large enough effect in the main read-out, with a control signal flat, not every such curve was filed as active; further: % of control where 0% means no effect). The following applies: HEK293 ACTOne CNG channel cells, membrane potential fluorescence; series mostly up to 22.9 µM. The method in brief:
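The readout is membrane depolarisation from a cAMP-sensing CNG channel, detected with a potential dye at ex 535/em 590. Cells were HEK293-derived (endogenous PDE-IV) at 1000 cells/well, titrated up to 22.9 uM final.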

Assay [16] concerns the target Cytochrome P450 3A4 (Homo sapiens) (UniProt P08684). Description: qHTS Assay for Inhibitors and Substrates of Cytochrome P450 3A4 (AID 884; active means well fitted curve in the direction sought with a large enough effect; an effect the other way counts as inactive or inconclusive; further: potency means the concentration at half of the fitted maximal effect; nearly all actives have a fitted effect of over 50% in size). Conditions: recombinant CYP3A4, Luciferin-PPXE luminescence; series mostly up to 57.1 µM. Summed up:
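20 nM human CYP3A4 with 25 uM Luciferin-PPXE (at KM) in 200 mM KPO4, preincubated 10 min with compound; NADPH regeneration started a 60 min RT reaction. Luciferin detected by luminescence, normalized to 57 uM ketoconazole as full inhibition.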

Setting [17] is: measured here: cell count channel max response.
Setting [18] is: measured here: lipid channel max response.

Six compounds from PubChem BioAssay (NCATS) can be followed below.

Records with an inconclusive call do not appear. Active and inactive are the calls of the source. Unless noted, the call rests on the fitted dose curve; in most records, active means well fitted curve in either direction with a large enough effect (not every such curve was filed as active); inconclusive means small, poorly fitted or top-dose-only effect, or another doubt; inactive means flat fitted curve, though single readings scatter.

Chain of 3',5'-cyclic-AMP phosphodiesterase 4B (Homo sapiens) (Q07343 whole entry, looked up): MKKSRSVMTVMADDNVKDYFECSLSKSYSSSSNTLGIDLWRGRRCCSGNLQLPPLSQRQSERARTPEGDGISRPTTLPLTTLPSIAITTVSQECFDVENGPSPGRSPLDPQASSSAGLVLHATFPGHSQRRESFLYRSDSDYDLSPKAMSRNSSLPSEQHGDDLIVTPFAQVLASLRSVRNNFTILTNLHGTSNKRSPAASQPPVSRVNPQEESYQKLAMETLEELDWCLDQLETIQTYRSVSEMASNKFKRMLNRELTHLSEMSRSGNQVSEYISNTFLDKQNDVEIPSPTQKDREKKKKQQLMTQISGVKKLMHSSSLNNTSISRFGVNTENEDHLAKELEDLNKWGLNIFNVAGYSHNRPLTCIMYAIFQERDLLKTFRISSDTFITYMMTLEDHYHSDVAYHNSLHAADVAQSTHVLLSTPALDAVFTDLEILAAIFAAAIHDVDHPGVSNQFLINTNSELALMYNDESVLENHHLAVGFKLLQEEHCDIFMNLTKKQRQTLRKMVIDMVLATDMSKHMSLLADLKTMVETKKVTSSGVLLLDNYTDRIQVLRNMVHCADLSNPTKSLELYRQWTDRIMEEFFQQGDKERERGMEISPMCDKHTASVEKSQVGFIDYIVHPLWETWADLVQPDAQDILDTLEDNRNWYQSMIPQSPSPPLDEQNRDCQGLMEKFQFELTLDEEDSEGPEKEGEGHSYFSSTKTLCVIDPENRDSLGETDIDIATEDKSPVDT
Chain of Lysosomal acid glucosylceramidase (Homo sapiens) (P04062 whole entry, looked up): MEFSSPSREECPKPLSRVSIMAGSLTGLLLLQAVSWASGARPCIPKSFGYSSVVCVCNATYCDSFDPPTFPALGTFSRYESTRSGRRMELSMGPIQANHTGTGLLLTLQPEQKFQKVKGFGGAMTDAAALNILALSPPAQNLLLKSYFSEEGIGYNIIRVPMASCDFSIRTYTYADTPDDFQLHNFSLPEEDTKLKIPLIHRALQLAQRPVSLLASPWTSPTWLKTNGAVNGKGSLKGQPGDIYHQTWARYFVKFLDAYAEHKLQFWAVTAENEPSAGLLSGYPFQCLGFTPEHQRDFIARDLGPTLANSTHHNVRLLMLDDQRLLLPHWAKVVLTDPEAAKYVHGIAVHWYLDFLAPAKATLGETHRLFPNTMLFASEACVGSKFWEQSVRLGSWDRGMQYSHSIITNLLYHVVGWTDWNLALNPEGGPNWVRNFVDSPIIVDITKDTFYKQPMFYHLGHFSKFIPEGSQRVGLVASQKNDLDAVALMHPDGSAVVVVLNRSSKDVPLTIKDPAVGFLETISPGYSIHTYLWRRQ
Chain of Ubiquitin carboxyl-terminal hydrolase 1 (Homo sapiens) (O94782 whole entry, looked up): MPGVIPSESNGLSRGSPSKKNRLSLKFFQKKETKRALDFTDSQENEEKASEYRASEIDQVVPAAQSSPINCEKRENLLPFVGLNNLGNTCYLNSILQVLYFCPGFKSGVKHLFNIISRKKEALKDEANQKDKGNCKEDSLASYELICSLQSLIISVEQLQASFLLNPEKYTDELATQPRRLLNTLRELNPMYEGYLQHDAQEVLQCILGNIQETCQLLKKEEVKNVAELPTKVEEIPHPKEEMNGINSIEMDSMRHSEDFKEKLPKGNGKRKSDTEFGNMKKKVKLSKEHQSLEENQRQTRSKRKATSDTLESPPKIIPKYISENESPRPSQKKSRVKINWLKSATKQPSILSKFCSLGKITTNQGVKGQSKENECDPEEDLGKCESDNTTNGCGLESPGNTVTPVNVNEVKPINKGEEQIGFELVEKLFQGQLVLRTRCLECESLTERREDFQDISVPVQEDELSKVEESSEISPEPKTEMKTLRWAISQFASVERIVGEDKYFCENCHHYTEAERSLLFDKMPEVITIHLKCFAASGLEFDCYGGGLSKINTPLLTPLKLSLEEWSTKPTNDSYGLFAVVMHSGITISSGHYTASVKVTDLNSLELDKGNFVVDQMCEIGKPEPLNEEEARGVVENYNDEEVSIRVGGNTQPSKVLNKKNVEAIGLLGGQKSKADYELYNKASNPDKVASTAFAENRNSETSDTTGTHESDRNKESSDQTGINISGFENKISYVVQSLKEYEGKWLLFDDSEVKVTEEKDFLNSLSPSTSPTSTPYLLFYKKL
Chain of Cytochrome P450 3A4 (Homo sapiens) (P08684 whole entry, looked up): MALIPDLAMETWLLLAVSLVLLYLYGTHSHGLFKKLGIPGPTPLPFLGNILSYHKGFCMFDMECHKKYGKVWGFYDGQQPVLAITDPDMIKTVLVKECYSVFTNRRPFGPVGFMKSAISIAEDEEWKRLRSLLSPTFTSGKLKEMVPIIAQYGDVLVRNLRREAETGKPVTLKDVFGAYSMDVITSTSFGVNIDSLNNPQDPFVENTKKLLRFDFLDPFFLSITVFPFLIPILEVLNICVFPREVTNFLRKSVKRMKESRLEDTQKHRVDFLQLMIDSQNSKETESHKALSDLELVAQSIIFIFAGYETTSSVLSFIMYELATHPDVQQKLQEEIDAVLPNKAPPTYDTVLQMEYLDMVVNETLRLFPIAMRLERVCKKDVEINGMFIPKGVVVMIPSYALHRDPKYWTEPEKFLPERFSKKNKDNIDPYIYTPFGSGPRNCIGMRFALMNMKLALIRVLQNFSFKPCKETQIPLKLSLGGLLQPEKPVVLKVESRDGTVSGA

As to `CN(C)Cc1ccccc1-c1ccc2ncnc(NCc3ccccc3)c2c1`, the Potency in [1] is > 11.4 µM (inactive); in assay [3], 15.8 µM (active); in assay [6], > 46 µM (inactive); in [7] it was > 46 µM (inactive); in assay [10], 7.94 µM (active). The activity change, negative = inhibition was -7.49% (inactive) in [2], -27% (inactive) in assay [4] and 5.57% (inactive) in [13]. For the same compound, the activity, negative = inhibition in assay [5] was 11.3% (inactive). Moreover, the Potency result in assay [8], in assay [9], in [11] and in assay [14] was “inactive” each time. Moreover, the compound was classed as inactive in assay [12]. Besides, the max response is 19.6% in assay [13] (setting [17]) and 25.6% in assay [13] (setting [18]).
On to `Cn1cccc1C(=O)N1CCC2(CC1)CN(Cc1cc(C(F)(F)F)cc(C(F)(F)F)c1)C2`, for which the Potency in assay [1] is > 11.4 µM (inactive); in assay [3], 10 µM (active); in [7], > 46 µM (inactive). In addition, the figures for the activity change, negative = inhibition in assay [2], in assay [4] and in [13] were -5.13% (inactive), 15.4% (inactive) and -8.03% (inactive), respectively. In assay [5], the activity, negative = inhibition was -14.1% (inactive). In addition, the Potency result in [8] and in [15] was “inactive” in each case. For the same compound, the values for the max response in assay [13] (setting [17]) and in [13] (setting [18]) were -0.271% and -4.98%, respectively.
As for `COc1cccc(-c2nccc(NC3CCNCC3)n2)c1`, the Potency in assay [1] is > 11.4 µM (inactive); in assay [3], 6.31 µM (active); in [6] it was > 46 µM (inactive); in assay [7] it was > 46 µM (inactive). Besides, the values for the activity change, negative = inhibition in assay [2], in assay [4] and in [13] were 6.93% (inactive), 8.54% (inactive) and 0.723% (inactive), respectively. Further, the activity, negative = inhibition in assay [5] is 14.2% (inactive). The Potency result in assay [8], in assay [15], in assay [11] and in [14] was “inactive” in each case. Moreover, the result in assay [12] was inactive. Further, the max response in assay [13] (setting [17]) stood at 4.24%; in assay [13] (setting [18]), 1.95%.
In the case of `Cc1cccc(CNc2cc(-c3ccc(C(=O)N(C)C)cc3)ncn2)c1`, the Potency is > 11.4 µM (inactive) in assay [1]; 15.8 µM (active) in assay [3]; > 46 µM (inactive) in assay [6]; > 46 µM (inactive) in assay [7]; 3.16 µM (active) in assay [16]. Moreover, the activity change, negative = inhibition in assay [2] was -7.22% (inactive); in [4], 13.4% (inactive); in [13], 0.763% (inactive). In addition, in assay [5], the activity, negative = inhibition is -2.64% (inactive). The Potency result in assay [8], in assay [9], in assay [11] and in [14] was “inactive” throughout. Moreover, the compound was classed as inactive in assay [12]. Also, the max response in assay [13] (setting [17]) is 0.996%; in [13] (setting [18]), 1.9%.
As for `COCCNc1ncnc2ccc(-c3ccccc3CN(C)C)cc12`, the Potency in assay [1] was > 11.4 µM (inactive); in assay [3], 25.1 µM (active); in [6] it was > 46 µM (inactive); in [7], > 46 µM (inactive). The activity change, negative = inhibition was -22.6% (inactive) in assay [2], -6.98% (inactive) in assay [4] and 12.3% (inactive) in assay [13]. The activity, negative = inhibition in assay [5] is 4.88% (inactive). Also, the Potency entry in assay [8], in [15], in assay [9], in assay [11] and in assay [14] was “inactive” throughout. The result in [12] was inactive. Besides, the max response in [13] (setting [17]) stood at 13.6%; in assay [13] (setting [18]), 25.7%.
Take `CC(=O)N1CCC2(CC1)CCN(c1ccncc1)CC2`: the Potency in assay [1] was > 11.4 µM (inactive); in assay [7], > 46 µM (inactive). Further, the figures for the activity change, negative = inhibition in assay [2], in assay [4] and in assay [13] were -3.43% (inactive), -17.4% (inactive) and -1.07% (inactive), respectively. In addition, the Potency result in assay [3], in assay [8] and in assay [15] was “inactive” throughout. For the same compound, the activity, negative = inhibition in assay [5] was -6.23% (inactive). The max response in assay [13] (setting [17]) is -6.73%; in [13] (setting [18]), -6.95%.
